About 83,000 compounds went through this panel and 20% of them were active in at least one assay; those are over-represented in the sample as a whole.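 Step 1: grow cells in 96-well plates. Step 2: add test compound at a single concentration. Step 3: incubate 48 h. Step 4: record percent growth.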 A number with no mark means an inactive call. The source made the active and inactive calls. How the source made its calls: active means growth percent below 10; inactive means the rest.
Legend:
Assay in all cases: NCI-60 one-dose screen, 48 h (100 = growth as untreated, 0 = no growth, -100 = all killed)
Conditions in all cases: 10 µM unless noted
NCI-H23 lung = system: NCI-H23 lung
NCI-H226 lung = system: NCI-H226 lung
NCI-H322M lung = system: NCI-H322M lung
HOP-62 NSCLC = system: HOP-62 NSCLC
NCI-H460 lung = system: NCI-H460 lung
HOP-92 NSCLC = system: HOP-92 NSCLC
NCI-H522 lung = system: NCI-H522 lung
A549/ATCC NSCLC = system: A549/ATCC NSCLC
786-0 renal = system: 786-0 renal
COLO 205 colon = system: COLO 205 colon
DU-145 prostate = system: DU-145 prostate
K-562 leukemia = system: K-562 leukemia
MALME-3M melanoma = system: MALME-3M melanoma
MDA-MB-231 breast = system: MDA-MB-231 breast
RXF 393 renal = system: RXF 393 renal
SF-268 CNS = system: SF-268 CNS
SF-295 CNS = system: SF-295 CNS
SF-539 CNS = system: SF-539 CNS
UACC-257 melanoma = system: UACC-257 melanoma
M14 melanoma = system: M14 melanoma

Compound | growth (NCI-H23 lung) | growth (NCI-H226 lung) | growth (NCI-H322M lung) | growth (HOP-62 NSCLC) | growth (NCI-H460 lung) | growth (HOP-92 NSCLC) | growth (NCI-H522 lung) | growth (A549/ATCC NSCLC) | growth (786-0 renal) | growth (COLO 205 colon) | growth (DU-145 prostate) | growth (K-562 leukemia) | growth (MALME-3M melanoma) | growth (MDA-MB-231 breast) | growth (RXF 393 renal) | growth (SF-268 CNS) | growth (SF-295 CNS) | growth (SF-539 CNS) | growth (UACC-257 melanoma) | growth (M14 melanoma)
CCc1ccc(-c2ccc(=O)n(-c3ccc(S(N)(=O)=O)cc3)n2)cc1 | 59.9% | 94.1% | 115% | 56.9% | 12.6% | 65.7% | -33.6% (active) | 18% | 50% | 26% | 59.6% | 11% | 35.6% | 66.8% | -31.8% (active) | 42.1% | 18.4% | 43.6% | 22.3% | 17.7%
CCCCCCCCC(C)OC(=O)c1nn(C(C)=O)c2ccccc12 (stereo not given) | 89.3% | 105% | 102% | 97.7% | 110% | 98.7% | 90.1% | 94.1% | 97.3% | 111% | 110% | 106% | 106% | 99.7% | 105% | 102% | 91.5% | 98.7% | 99.7% | 101%
COc1ccc(C(=O)N2NC(=O)/C(=C/c3ccccc3F)N=C2c2ccccc2)cc1 | 93.5% | 104% | 110% | 108% | 106% | 96.8% | 102% | 96.2% | 102% | 122% | 115% | 104% | 109% | 106% | 106% | 105% | 101% | 131% | 99.7% | 111%
CCOC(=O)c1cn2c3c(cc(C)cc3c1=O)C(=O)/C(=C/c1ccccc1)C2 | 108% | 94% | 96.9% | 79.2% | 104% | 57.1% | 75.8% | 89.1% | 82.7% | 93.4% | 106% | 79.7% | 112% | 87.2% | 74.6% | 95.7% | 92.6% | 87.8% | 78.4% | 101%
Cn1cnc2c(N3CCN(C(=O)OCc4ccc5c(Cl)cc(Cl)c(O)c5n4)CC3)nc(Cl)nc21 | 86.4% | 72.9% | 70.2% | 53.7% | 27.6% | 70.7% | 80.3% | 51.2% | 92.1% | 109% | 61.1% | 44.9% | 85.2% | 83% | 74.4% | 59.5% | 38.7% | 82.7% | 89.6% | 66.1%
CCCCNC(=O)Oc1ccc(/C(=C(\C)c2ccccc2)c2ccc(OCCN(CC)CC)cc2)cc1 | 77.5% | 85.4% | 86.3% | 88.2% | 56.1% | 43.3% | 53.4% | 62.2% | 67.3% | 58.5% | 89.3% | 8.28% (active) | 76.1% | 103% | 52.8% | 68.5% | 91.1% | 48.3% | 19.3% | 6.41% (active)
O=C1c2ccccc2-c2ccccc2C1(Cl)Cl | -20.8% (active) | 88.4% | 86.7% | -98% (active) | 4.08% (active) | -78.4% (active) | -88.6% (active) | -21.2% (active) | 103% | 92.3% | -90.6% (active) | -15.4% (active) | -99.4% (active) | -27.5% (active) | -95.6% (active) | -83.8% (active) | -91% (active) | -94.8% (active) | -93% (active) | -69.6% (active)
COc1ccc(-c2nc3sc(-c4cc(OC)c(OC)c(OC)c4)nn3c2/C=C2/C(=O)Nc3ccc(F)cc32)cc1 | 2.52% (active) | 110% | -59.4% (active) | 4.69% (active) | -26.6% (active) | -58.8% (active) | 8.56% (active) | -63.6% (active) | -50.3% (active) | -43.8% (active) | -61.9% (active) | 19.9% | -48.3% (active) | -31% (active) | -32% (active) | -7.6% (active) | -17.2% (active) | 97.7% | -25% (active) | -53.4% (active)

Reference: PubChem BioAssay (NCI)
